Assay [1] deals with T1, Serine/threonine-protein kinase haspin (Homo sapiens) (UniProt Q8TF76).
T1 sequence (whole entry): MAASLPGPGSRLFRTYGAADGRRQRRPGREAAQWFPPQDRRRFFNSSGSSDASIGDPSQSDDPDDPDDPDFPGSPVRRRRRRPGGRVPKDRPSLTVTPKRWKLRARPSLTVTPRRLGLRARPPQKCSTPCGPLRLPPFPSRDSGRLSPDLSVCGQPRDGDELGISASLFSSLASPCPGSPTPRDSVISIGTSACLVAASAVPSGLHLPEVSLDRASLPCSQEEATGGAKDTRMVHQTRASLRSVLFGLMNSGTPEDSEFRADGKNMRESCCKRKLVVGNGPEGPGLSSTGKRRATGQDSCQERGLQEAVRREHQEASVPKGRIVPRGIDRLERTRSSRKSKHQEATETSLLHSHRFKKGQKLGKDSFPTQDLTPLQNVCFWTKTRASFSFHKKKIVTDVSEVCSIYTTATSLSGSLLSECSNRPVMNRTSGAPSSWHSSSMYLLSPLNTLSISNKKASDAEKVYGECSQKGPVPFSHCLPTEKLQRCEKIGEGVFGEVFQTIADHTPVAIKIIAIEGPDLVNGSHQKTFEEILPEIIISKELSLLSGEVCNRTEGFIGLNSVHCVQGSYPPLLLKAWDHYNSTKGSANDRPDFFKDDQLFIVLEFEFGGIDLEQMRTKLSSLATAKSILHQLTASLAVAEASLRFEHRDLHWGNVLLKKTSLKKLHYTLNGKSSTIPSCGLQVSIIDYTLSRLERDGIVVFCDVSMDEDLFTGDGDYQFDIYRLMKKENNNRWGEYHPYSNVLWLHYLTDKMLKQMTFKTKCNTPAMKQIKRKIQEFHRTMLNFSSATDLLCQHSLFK
The settings on record: at 10 µM.

Assay [2] has as its target Tyrosine-protein kinase HCK (Homo sapiens) (UniProt P08631). The settings on record: at 1 µM.
Assay [3] has the same target. The settings on record: at 10 µM.
Assay [4] has the same target. The settings on record: at 1 µM. This is another data set of the same source.
For assay [5] the target is unchanged. The settings on record: at 10 µM. This is another data set of the same source.
Assay [6] deals with Insulin-like growth factor 1 receptor (Homo sapiens) (UniProt P08069). The settings on record: at 1 µM.
Assay [7] has the same target. The settings on record: at 10 µM.
The target in assay [8] is T2, Protein kinase C zeta type (Homo sapiens) (UniProt Q05513).
T2 sequence (whole entry): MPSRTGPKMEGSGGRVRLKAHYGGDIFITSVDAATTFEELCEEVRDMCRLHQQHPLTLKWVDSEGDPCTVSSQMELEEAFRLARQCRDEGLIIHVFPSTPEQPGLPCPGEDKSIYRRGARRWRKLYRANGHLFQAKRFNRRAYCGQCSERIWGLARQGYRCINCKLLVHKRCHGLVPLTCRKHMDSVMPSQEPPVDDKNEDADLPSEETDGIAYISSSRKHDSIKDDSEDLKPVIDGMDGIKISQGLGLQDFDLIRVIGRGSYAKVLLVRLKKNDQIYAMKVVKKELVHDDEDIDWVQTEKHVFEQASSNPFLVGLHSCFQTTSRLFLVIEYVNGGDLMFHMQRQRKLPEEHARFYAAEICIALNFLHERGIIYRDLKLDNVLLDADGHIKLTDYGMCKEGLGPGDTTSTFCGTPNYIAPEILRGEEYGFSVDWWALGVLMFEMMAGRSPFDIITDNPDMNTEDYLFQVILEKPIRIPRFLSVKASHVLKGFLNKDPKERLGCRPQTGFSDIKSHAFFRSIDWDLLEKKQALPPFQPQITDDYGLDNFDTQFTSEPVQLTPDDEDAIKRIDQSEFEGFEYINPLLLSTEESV
The settings on record: at 10 µM.

Assay [9] addresses T3, Protein kinase C iota type (Homo sapiens) (UniProt P41743).
T3 sequence (whole entry): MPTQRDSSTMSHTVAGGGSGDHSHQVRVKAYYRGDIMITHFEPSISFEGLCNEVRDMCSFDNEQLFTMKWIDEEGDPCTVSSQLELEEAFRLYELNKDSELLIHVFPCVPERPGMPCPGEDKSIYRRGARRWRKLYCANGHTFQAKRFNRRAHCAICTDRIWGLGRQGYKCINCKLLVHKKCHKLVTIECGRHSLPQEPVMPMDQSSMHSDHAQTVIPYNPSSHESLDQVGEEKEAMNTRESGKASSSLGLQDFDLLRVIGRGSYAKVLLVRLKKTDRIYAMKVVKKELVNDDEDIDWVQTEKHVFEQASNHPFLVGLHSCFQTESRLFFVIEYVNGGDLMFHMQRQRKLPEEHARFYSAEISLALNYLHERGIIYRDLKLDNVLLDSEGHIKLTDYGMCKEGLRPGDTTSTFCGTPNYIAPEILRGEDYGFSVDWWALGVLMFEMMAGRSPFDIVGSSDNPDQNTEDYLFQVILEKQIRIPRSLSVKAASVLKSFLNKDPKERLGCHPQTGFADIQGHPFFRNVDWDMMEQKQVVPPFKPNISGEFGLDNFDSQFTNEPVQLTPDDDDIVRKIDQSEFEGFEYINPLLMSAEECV
The settings on record: at 10 µM.

Assay [10] has as its target T4, Serine/threonine-protein kinase D1 (Homo sapiens) (UniProt Q15139).
T4 sequence (whole entry): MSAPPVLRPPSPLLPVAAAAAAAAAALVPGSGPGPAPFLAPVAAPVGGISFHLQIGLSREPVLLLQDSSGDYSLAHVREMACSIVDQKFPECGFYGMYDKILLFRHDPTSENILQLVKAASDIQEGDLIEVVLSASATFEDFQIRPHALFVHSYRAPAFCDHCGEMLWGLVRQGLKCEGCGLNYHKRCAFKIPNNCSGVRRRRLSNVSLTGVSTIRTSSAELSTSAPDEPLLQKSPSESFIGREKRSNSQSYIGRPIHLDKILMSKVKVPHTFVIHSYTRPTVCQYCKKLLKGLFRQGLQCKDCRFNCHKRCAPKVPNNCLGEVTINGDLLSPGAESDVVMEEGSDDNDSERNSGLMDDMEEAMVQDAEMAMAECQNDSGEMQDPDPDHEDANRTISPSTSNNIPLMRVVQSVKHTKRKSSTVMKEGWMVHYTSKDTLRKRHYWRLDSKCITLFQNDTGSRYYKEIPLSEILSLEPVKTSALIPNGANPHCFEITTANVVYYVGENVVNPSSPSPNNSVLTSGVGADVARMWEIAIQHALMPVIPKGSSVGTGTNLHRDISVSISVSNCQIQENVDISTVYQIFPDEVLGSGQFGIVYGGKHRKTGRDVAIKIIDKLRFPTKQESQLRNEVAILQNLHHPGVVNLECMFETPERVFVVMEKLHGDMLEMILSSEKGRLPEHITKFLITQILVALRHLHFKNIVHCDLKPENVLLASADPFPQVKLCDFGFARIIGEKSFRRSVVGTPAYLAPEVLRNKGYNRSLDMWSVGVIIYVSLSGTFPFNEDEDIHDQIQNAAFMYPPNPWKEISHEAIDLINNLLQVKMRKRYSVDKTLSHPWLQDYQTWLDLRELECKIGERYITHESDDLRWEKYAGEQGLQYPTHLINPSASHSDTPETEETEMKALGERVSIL
The settings on record: at 10 µM.

Assay [11] has as its target Homeodomain-interacting protein kinase 3 (Homo sapiens) (UniProt Q9H422). The settings on record: at 10 µM.
Assay [12] concerns the target T1, Serine/threonine-protein kinase haspin (Homo sapiens). The settings on record: at 1 µM.
For assay [13], the target named is Protein kinase C eta type (Homo sapiens) (UniProt P24723). The settings on record: at 1 µM.
Assay [14] has the same target. The settings on record: at 10 µM.
In assay [15] the target is Protein kinase C theta type (Homo sapiens) (UniProt Q04759). The settings on record: at 1 µM.
The target is the same in assay [16]. The settings on record: at 10 µM.
Assay [17] concerns the target T3, Protein kinase C iota type (Homo sapiens). The settings on record: at 1 µM.
The target of assay [18] is T5, Serine/threonine-protein kinase D2 (Homo sapiens) (UniProt Q9BZL6).
T5 sequence (whole entry): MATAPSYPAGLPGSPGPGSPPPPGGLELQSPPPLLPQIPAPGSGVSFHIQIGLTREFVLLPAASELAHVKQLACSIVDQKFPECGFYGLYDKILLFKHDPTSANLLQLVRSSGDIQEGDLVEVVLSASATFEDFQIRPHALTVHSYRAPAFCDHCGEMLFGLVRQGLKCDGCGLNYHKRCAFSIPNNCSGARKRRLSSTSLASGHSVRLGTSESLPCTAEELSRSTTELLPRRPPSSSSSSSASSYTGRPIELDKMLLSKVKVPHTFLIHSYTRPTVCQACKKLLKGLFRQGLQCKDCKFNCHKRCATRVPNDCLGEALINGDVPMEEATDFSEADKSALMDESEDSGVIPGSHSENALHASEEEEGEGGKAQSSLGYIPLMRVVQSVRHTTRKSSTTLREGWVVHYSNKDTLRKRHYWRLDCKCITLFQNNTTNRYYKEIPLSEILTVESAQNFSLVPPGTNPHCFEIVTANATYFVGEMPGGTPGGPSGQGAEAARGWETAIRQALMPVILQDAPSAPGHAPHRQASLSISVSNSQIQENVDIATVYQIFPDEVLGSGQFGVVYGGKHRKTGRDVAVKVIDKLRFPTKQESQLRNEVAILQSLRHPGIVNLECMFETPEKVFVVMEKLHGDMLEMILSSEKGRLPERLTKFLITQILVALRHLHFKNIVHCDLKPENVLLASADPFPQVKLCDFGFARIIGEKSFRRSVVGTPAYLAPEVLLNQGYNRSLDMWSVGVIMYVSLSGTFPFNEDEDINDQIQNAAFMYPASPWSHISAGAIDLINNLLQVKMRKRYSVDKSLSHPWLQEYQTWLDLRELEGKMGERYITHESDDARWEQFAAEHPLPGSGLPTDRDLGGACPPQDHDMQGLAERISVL
The settings on record: at 1 µM.

Assay [19] deals with T5, Serine/threonine-protein kinase D2 (Homo sapiens). The settings on record: at 10 µM.
For assay [20], the target named is T4, Serine/threonine-protein kinase D1 (Homo sapiens). The settings on record: at 1 µM.

Chain of Tyrosine-protein kinase HCK (Homo sapiens) (P08631 2-526 limits assumed): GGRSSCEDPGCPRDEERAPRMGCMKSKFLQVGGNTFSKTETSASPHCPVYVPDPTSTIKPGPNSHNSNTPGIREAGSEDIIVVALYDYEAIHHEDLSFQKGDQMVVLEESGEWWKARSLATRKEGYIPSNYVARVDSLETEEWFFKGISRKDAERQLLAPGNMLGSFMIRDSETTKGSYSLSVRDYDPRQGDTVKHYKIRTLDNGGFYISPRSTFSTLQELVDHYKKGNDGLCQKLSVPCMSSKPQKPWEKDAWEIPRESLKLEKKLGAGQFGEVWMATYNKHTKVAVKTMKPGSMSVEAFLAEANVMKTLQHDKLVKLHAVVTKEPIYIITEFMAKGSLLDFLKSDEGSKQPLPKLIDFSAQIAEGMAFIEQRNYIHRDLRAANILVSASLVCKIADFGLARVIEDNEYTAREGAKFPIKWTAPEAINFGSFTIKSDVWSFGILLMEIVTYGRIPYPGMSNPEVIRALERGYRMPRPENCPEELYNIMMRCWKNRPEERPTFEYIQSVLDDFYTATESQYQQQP
Chain of Protein kinase C eta type (Homo sapiens) (P24723 whole entry): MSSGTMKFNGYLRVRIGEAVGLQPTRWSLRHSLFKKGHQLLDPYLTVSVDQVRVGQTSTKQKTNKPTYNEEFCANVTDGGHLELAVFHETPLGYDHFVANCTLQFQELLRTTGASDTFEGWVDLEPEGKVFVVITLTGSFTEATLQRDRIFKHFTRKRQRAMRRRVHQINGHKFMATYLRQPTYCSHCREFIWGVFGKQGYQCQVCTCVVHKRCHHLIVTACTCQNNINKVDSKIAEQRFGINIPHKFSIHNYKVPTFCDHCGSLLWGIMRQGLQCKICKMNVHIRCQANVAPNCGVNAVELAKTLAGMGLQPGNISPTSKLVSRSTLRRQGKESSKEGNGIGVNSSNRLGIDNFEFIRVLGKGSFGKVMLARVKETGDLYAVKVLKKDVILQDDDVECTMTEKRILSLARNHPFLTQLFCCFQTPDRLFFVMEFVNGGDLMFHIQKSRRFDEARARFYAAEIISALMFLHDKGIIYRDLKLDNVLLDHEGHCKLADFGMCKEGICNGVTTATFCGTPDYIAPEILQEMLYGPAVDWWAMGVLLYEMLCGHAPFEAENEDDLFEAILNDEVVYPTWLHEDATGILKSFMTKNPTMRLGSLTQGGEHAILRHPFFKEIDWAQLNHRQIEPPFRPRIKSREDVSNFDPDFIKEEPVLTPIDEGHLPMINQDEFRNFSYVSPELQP
Chain of Homeodomain-interacting protein kinase 3 (Homo sapiens) (Q9H422 whole entry, looked up): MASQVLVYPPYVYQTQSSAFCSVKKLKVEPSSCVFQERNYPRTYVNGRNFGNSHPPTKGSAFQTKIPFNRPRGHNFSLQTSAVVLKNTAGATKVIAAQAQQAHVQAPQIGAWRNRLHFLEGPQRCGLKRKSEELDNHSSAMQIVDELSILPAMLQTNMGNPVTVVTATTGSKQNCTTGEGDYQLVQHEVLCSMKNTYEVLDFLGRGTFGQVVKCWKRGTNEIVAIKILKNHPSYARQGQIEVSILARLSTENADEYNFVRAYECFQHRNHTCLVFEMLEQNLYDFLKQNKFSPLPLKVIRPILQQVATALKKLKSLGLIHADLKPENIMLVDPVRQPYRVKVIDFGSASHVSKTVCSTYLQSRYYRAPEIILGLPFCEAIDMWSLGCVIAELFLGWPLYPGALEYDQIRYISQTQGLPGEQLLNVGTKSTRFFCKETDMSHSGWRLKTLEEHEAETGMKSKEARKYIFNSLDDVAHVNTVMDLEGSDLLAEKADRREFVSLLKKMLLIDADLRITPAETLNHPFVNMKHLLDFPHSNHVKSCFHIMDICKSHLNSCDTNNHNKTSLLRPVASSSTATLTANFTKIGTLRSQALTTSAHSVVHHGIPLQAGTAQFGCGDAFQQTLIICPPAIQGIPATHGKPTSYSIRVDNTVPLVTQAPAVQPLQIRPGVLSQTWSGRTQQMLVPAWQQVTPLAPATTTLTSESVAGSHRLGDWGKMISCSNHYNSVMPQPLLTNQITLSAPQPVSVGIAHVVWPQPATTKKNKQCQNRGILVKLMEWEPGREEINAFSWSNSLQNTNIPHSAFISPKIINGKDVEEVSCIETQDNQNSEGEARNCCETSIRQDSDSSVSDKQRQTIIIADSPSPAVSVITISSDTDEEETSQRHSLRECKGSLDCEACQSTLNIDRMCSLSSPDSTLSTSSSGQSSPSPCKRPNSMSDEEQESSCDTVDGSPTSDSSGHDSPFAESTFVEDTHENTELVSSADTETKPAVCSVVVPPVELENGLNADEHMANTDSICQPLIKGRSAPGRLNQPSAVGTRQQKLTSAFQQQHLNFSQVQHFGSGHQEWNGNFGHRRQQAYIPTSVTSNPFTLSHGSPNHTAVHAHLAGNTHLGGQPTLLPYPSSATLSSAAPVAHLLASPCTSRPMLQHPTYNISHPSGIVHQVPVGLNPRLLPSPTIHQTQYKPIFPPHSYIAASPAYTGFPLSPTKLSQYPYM
Chain of Protein kinase C theta type (Homo sapiens) (Q04759 whole entry, looked up): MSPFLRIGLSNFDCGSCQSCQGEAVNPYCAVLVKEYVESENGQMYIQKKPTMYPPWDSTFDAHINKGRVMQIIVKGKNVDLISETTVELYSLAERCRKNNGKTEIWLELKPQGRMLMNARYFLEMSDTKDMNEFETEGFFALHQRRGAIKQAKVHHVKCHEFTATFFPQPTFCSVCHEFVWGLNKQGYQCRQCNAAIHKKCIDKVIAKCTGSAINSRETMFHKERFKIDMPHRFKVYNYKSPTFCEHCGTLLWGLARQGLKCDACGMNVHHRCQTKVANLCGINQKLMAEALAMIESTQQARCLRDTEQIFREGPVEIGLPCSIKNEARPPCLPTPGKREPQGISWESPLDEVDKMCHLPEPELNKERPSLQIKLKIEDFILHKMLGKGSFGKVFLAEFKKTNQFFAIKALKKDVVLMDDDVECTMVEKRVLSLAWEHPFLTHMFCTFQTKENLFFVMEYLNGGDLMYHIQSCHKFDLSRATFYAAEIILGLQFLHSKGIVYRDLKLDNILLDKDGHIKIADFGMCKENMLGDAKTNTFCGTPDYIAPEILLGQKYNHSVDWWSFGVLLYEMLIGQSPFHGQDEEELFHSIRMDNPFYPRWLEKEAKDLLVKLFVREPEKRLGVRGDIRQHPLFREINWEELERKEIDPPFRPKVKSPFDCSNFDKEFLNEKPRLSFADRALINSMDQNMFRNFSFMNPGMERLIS
Chain of Insulin-like growth factor 1 receptor (Homo sapiens) (P08069 31-736 limits assumed): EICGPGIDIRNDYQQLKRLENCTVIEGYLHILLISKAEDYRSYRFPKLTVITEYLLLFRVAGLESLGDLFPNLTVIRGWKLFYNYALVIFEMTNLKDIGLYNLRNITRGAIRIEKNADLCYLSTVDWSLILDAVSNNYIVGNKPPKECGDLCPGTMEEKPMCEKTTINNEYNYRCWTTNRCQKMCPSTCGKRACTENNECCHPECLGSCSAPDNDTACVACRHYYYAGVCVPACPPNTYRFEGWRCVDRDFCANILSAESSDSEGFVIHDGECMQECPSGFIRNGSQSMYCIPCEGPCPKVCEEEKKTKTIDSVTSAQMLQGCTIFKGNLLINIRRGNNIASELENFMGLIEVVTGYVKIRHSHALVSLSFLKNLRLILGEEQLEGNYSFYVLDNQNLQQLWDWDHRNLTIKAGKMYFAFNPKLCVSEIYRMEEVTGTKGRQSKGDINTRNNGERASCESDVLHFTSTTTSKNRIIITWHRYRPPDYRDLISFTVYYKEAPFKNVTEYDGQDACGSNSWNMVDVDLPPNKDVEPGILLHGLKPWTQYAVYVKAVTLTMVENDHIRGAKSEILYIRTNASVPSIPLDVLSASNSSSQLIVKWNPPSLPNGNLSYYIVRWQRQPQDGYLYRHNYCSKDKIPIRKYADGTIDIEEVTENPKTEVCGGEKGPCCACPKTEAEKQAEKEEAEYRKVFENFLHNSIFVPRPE
Chain of Insulin-like growth factor 1 receptor (Homo sapiens) (P08069 741-1367 limits assumed): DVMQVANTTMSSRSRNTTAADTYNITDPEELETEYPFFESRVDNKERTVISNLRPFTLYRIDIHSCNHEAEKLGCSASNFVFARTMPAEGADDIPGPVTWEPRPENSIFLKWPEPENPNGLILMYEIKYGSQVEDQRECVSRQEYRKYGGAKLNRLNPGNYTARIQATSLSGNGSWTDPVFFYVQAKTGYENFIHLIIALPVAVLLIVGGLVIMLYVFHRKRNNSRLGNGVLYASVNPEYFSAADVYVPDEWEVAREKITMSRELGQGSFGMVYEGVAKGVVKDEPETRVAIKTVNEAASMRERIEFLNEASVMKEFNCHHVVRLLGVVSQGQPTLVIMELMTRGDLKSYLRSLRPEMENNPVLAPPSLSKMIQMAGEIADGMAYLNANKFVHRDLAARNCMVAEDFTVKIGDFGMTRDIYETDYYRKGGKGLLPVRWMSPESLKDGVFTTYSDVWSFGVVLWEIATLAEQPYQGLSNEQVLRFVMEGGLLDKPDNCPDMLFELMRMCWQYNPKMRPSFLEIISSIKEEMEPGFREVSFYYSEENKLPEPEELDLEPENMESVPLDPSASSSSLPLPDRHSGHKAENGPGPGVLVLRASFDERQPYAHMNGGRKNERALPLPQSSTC

`N#CCCc1ccc2c(c1)-c1[nH]c3ccc([N+](=O)[O-])cc3c1CC(=O)N2`: the residual activity in assay [1] is 74%; in assay [2], 30%; in assay [3], 6%; in assay [4], 27%; in [5], 16%; in assay [6], 117%. The residual activity in assay [7] worked out at 144%; in [8], 41%; in assay [9] it was 67%; in assay [10], 76%.
Regarding `Cc1cc2ncc(-c3ccccc3)nc2cc1C`, the residual activity was found to be 107% in assay [11]; 87% in assay [12]; 83% in [1]; 68% in [2]; 55% in [3]; 105% in assay [4]. Also, the residual activity in assay [5] was 99%; in [6] it was 131%; in assay [7], 144%; in assay [8], 104%; in [13], 107%; in [14], 84%. For the same compound, the residual activity in [15] was 110%; in assay [16], 102%; in assay [17], 83% (inactive); in assay [9], 78%; in assay [18] it was 104%; in assay [19], 110%.
In the case of `c1ccc2c(-c3ccncc3)c[nH]c2c1`, the residual activity in assay [11] was determined as 91%; in [12], 48%; in [1] it was 8%; in assay [2] it was 68%; in [3], 65%; in assay [4], 104%. The residual activity came to 89% in assay [5]; 84% in assay [8]; 64% in assay [13]; 17% in [14]; 88% in assay [15]; 70% in assay [16]. The residual activity in assay [17] was 89% (inactive); in assay [9] it was 67%; in assay [20], 87%; in [10] it was 69%; in assay [18] it was 104%; in assay [19], 106%.
For the compound `CC(=O)c1ccc(N2CCOCC2)cc1O`, the residual activity in assay [11] is 98%; in [12] it was 78%; in assay [1], 39%; in assay [2], 84%; in assay [3], 74%; in [4] it was 97%. In addition, the residual activity in assay [5] amounted to 107%; in [6] it was 148%; in assay [8] it was 106%; in assay [13], 92%; in assay [14], 84%; in [15], 109%. Also, the residual activity in assay [16] is 102%; in assay [17] it was 84% (inactive); in [9], 106%; in assay [20], 92%; in assay [10], 95%; in assay [18], 93%. Further, the residual activity in [19] was 109%.

For orientation: residual activity means the signal under treatment as a percentage of the control signal.
